The values that follow come from publication PMC12864922, “TDP-43 directly inhibits mRNA accumulation in neurites through modulation of mRNA stability”.

Over roughly 9,900 sequences, “r (bound/input frequency ratio)” has its median near 0.7; the highest 2% begin near 6.5. Shown is part of a subset that was picked to be rich in the highest values.

B1: ENSMUSG00000061578.946|Ksr2 (ssRNA)
RNA: GGGAGUUCUACAGUCCGACGAUCGCUUCGAUAUCCGCAUGCUAAACAAGAAGACUGCAUGUUAACGCUCCUGCCACUGUUGCCCCUUCCUUUACCCUUGGCAGACAUUGCUAAUCAAUCUCAGCACAGUUUCCAACCACAGUCAUAGAACAUUUGCCACAAAGGCCCUGGAUGUGACUAUAUGUGCUGAGAAGGGAAGGUAGUUUUCCCCCAGAAAGUCCCUUCUAAUAAACAUUGAUGACUUUAGAAUCCAUGACUCAGAAUUUUCCAGAGACCCAAUCCCUCGGGGUCCACUUAGUGAUGGCUCUUGCGGUCGCACUAGUGUGGAAUUCUCGGGUGUCAAGG
B2: ENSMUSG00000058297.101|Spock2|105:110 (ssRNA)
RNA: GGGAGUUCUACAGUCCGACGAUCGCUUCGAUAUCCGCAUGCUAAUUUGAUAUGAAAGCCCCACCACGGUCUUGUGGUGAUGAGGCAGGACCUGUACACACAGCAAGGCUUACUAUCCGUCUCCUGACAUCCGAAGAGCUCGUCGCAGCACACACUAAUGGCCCUUGGGCUGCACGUGGUUAAGCAUAGCUGUCUCUGUGGCCCAACACAAAGAGGUAAACUUACUUAAAACACAGGGGUUUUGUUGCUGUUUGUUUUUUGUUAGUUUGUUUGUUGAUAAUUGGAUUGAGGAGUUAAUCCUCUGCUCUUGCGGUCGCACUAGUGUGGAAUUCUCGGGUGUCAAGG
B3: ENSMUSG00000029636.282|Wasf3 (ssRNA)
RNA: GGGAGUUCUACAGUCCGACGAUCGCUUCGAUAUCCGCAUGCUAGCGCCAUGGCCAUCCUGGAGCCUGCGCACACGUGGCCGCUGCUGUGACUCGCUGUCCUUGGUAAUUGGUGAGAGGCUUUUUCUUUCUUUCUCAGUUCUGCUUUUCCACACUGAGACCCACCAUGUUGACAUCAUCCUCGCGACGUUGACAUUUGAGCCUUUUGUUCUGUCUCCCAUGUGCCCUGUAGAACCCAGCACUCAUGUUUGGCAAAACUUUUUUUGGUAAGGUCCUUAUGCUCUCAGGGUGGAGGGAAGACAUUACUCUUGCGGUCGCACUAGUGUGGAAUUCUCGGGUGUCAAGG
B4: ENSMUSG00000058297.560|Spock2 (ssRNA)
RNA: GGGAGUUCUACAGUCCGACGAUCGCUUCGAUAUCCGCAUGCUAACCUGGGGGUGCAAAAGGAGAUUCAAGACAUCCGUACCAAGUCAGGCAGAGCUACCCGCUUCUCAGCCCGUGUCCCACUUAAAACCGUCCGAUGUGUAAUCACUGAGCUUAGAGUUAAACAUUGUGGUCAAGUGCUUGGGUUCCGUCUGUAGAUUUAAGUGCUGACGUUGUAUCUCUCAGUAAUUUUAGAUGUCUUUUAAAAAAUCUGAACAAGUGUUAGACCCGUGUGUGCGUUGGUGGGCACUCAAGCAUCCCGUGGGCUCUUGCGGUCGCACUAGUGUGGAAUUCUCGGGUGUCAAGG
B5: ENSMUSG00000031028.59|Tub|169:181;199:203 (ssRNA)
RNA: GGGAGUUCUACAGUCCGACGAUCGCUUCGAUAUCCGCAUGCUACCCAGUCCUGGGUCAGUCCCCUGCUGCAGUGGUGUUAUCACACCGGAAAGCCUCUUCACCUGGAGGUACAGAGGGAGAGGAAGCACAAGCCUGGCUGCUGUGGCUCAGCCAUCCACUCAGCCUACGAGUCAGAGACAGUGGGUGUCCCGGGAAGCAGGGGUACAGUGACACACACACAUACUACAGGGCACUCAAGCUCAUACUAGAAAAAGCUCUGGUGGUCAGCAGAAAGCACUCCCACUUCAAAAGGGCCCAUUAGGCUCUUGCGGUCGCACUAGUGUGGAAUUCUCGGGUGUCAAGG
B6: ENSMUSG00000034801.92|Sos2 (ssRNA)
RNA: GGGAGUUCUACAGUCCGACGAUCGCUUCGAUAUCCGCAUGCUACAGAGCAAGUCCCAGGACAGCCAGGGCUACACAAAAAAACCUUGUCUCAAAAGUCAAAAUACAAACAAAAGAGAGAAAAGGAAGGAAGGAAAGAAUUUGAAAUAUUAAAAUGCAAAAGCCCUUCACCAUAGCCCCCAGGUGAUCAGCAGCAUUGCUUCCUCGGCUCCCCAGUGCUGCCCUAGGCCAGUAUAAAGACUCUGUAUUGCACUGUAGACUCUGCUAGCAGACGGCACUGAGAGGAGCCAGCGCUCGAGGGCGUUCUCUUGCGGUCGCACUAGUGUGGAAUUCUCGGGUGUCAAGG
B7: ENSMUSG00000090935.132|Synj2bp|162:172 (ssRNA)
RNA: GGGAGUUCUACAGUCCGACGAUCGCUUCGAUAUCCGCAUGCUAUCUCUCUCUCACUCACCAUCUCUGACAUCCUCCCAUAUUCUUUCUCCUCCACAUAGCCAAUACAAGAUUUAAAGUGACUGCUUAUCACCCAAAACCCUGCUAUUCAAAAUCUCCUAUUCUAAUGGAAGAGUACAGGGGUUAUUUGAAGAAAAGCUGUGGUGCACACACACACGGGGAAGCCUUGCUUAGAAUGAAUGAGAAGUUACAUAUUUUACUAGGACUGCCAAUAAAAACUCAGCUAUCAUCCAAAGAGGAAAAGCCUCUUGCGGUCGCACUAGUGUGGAAUUCUCGGGUGUCAAGG
B8: ENSMUSG00000029028.117|Lrrc47 (ssRNA)
RNA: GGGAGUUCUACAGUCCGACGAUCGCUUCGAUAUCCGCAUGCUAGCUCCAAUGUGACUCUCCUGUCUCCUGUCCUCAUGGAUCACUCAGUAACUGCUGGGGAUGUUCUGAAUCAUGUGGCCUGUGGCCGUGCUGGAGAGUCAGGUUGAACGCAGGCAUUCUAUUGAACAGUAUUUAUUUUUCUACAACAUGUUAAUAGAAUUUUUUUUUAAAUCAGCUGUGCAUAGACAGUUGAGAACAUCAUGUUGUGAGUGUAAUCUUCUUAGAGCUUGUUUCCAGGCACCGUGCUGCCGCCAUGCUCCCAGCUCUUGCGGUCGCACUAGUGUGGAAUUCUCGGGUGUCAAGG
B9: ENSMUSG00000029028.162|Lrrc47|217:221 (ssRNA)
RNA: GGGAGUUCUACAGUCCGACGAUCGCUUCGAUAUCCGCAUGCUAGCCUUCCACGGCUGUGCUUGGAACUGUAGUGCUGGUCGUUGUUGGCACAUCUGCGCCUUGGCCAAGGAAGUUAUCUAUGUCCGUGUAGUCCUUUGUAGUCAGACAGAUGCUUCGUGGACUGUGCCUCACACAUGGCCCUGCAGGCUCCAUGUCAGCGUGUCCCACUAUUCAUGUCCCAUCUCUGUGCAUCCUGACUGCGCACAUCCCAUCUCCGCAACACAACGCAUCUGUACCAGCACACAGCUGCCAUCCCUCGAGCCCUCUUGCGGUCGCACUAGUGUGGAAUUCUCGGGUGUCAAGG
B10: ENSMUSG00000004113.139|Cacna1b|48:52;226:230 (ssRNA)
RNA: GGGAGUUCUACAGUCCGACGAUCGCUUCGAUAUCCGCAUGCUACACCAGUGAUCUCACGUCUCUUGUGGUCUUGGAGUCAAAUAGCACAUCAUACUAGAGAUGCGCUCAAGGGCCUGCCUUUCACCUACACUGUCACCAUAACAGGGACCAAAUCUGGAGGAUGUCCUUGCUGUUGAUUCUGGUUUUCAGUCACAACACUUUCACUGUUUGUCAUUUCUAUGUAGUUGAUCUAGAAAAAGCAGAAAUCAAAACAGGAAAGGAAAUGUUACACAAACUUUAAAAAAAAAGUCAACAUGUAGGAACUCUUGCGGUCGCACUAGUGUGGAAUUCUCGGGUGUCAAGG
B11: ENSMUSG00000031028.90|Tub|13:17;146:150 (ssRNA)
RNA: GGGAGUUCUACAGUCCGACGAUCGCUUCGAUAUCCGCAUGCUAGGCACUCAAGCUCAUACUAGAAAAAGCUCUGGUGGUCAGCAGAAAGCACUCCCACUUCAAAAGGGCCCAUUAGGCCCAAAGGGGGUUAGGAGUGGUAGGGAUAGGUGCGUGGCAGGUCCCUGCUAGGAUUGCAGGGGCCUGGCCAACACAAUUAGCUGGAGGCUUAGAAUGCUAGCUCAUUUGUUGCUACAGAUUUGCCCAGUGCUUGCACACGUAAGAACCCAGCUCUCAAGGCCAAAUAUCUGAGUGGAUGGGGAUGACUCUUGCGGUCGCACUAGUGUGGAAUUCUCGGGUGUCAAGG
B12: ENSMUSG00000061578.112|Ksr2 (ssRNA)
RNA: GGGAGUUCUACAGUCCGACGAUCGCUUCGAUAUCCGCAUGCUAACCCUUCUCCCAUUUUGUAAGAACACUGUUCUAACUCACCUCAUGCCCACGCUACCCUGGGCAACUGGAGAACACCAUAGCGUUUCAGCUGAUGUGACAUUUGGUGUGACCUUUACCAGUUCACCAUCAUUCAUGGCUUCCCCCAAAGUCCCGAGUCCUGAGAACCGGGGCUGUGGCAAGAGAGUUCUGGUGUGUUCUCUCUGUGGGGCUAGCAAUGCCGGGGUUAAGUUCUCCCUCGGUGAUGGAGACGGUCCUGGGUACUCUUGCGGUCGCACUAGUGUGGAAUUCUCGGGUGUCAAGG
B13: ENSMUSG00000090935.58|Synj2bp (ssRNA)
RNA: GGGAGUUCUACAGUCCGACGAUCGCUUCGAUAUCCGCAUGCUACACAGGUUACCAGUGCAGAAUGGACCUAUAGUACAUCGAGGUGAAGGAGAGCCAAGUGGAGUUCCUGUAGCUAUGGUGCUGCUACCAGUGUUUGCCCUCACCAUGGUAGCAGUUUGGGCCUUCGUGAGAUACCGAAAGCAGCUUUGAAAUGCUUGCUGUCUUCCAGUGUGUCCAAUGAACUCUCUCUCUCACUCACCAUCUCUGACAUCCUCCCAUAUUCUUUCUCCUCCACAUAGCCAAUACAAGAUUUAAAGUGACUGCUCUUGCGGUCGCACUAGUGUGGAAUUCUCGGGUGUCAAGG

In the test the target is TDP-43 (Homo sapiens, UniProt Q13148 1-414). The experiment in a line: RNA Bind-n-Seq with designed 260-mer pool; 25 mM Tris-HCl, 150 mM KCl, 3 mM MgCl2, BSA (printed 500 mg/mL), 20 units/mL SUPERase IN; pH not stated; 500 nM RNA pool, 1 h, 4 C; TDP-43 5, 50, 500 nM; high values mean tight binding. Particulars: protein: recombinant; tags: SBP (GST cleaved off with PreScission; pGEX-GST-SBP). The procedure, abridged: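 Streptavidin beads captured recombinant SBP-tagged TDP-43 at 5, 50 or 500 nM, and the beads were incubated for 1 h at 4 °C with 500 nM of an in vitro-transcribed pool of 260-nt 3′ UTR oligos in 25 mM Tris-HCl, 150 mM KCl, 3 mM MgCl2, BSA and SUPERase IN. After washing, bound RNA was eluted with biotin, reverse transcribed, PCR-amplified and sequenced. Binding is reported as R, the mapped-read-normalized abundance of each oligo in the bound sample divided by its abundance in the input. Two independent protein batches served as duplicates.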
Sequence of TDP-43 (Q13148 whole entry): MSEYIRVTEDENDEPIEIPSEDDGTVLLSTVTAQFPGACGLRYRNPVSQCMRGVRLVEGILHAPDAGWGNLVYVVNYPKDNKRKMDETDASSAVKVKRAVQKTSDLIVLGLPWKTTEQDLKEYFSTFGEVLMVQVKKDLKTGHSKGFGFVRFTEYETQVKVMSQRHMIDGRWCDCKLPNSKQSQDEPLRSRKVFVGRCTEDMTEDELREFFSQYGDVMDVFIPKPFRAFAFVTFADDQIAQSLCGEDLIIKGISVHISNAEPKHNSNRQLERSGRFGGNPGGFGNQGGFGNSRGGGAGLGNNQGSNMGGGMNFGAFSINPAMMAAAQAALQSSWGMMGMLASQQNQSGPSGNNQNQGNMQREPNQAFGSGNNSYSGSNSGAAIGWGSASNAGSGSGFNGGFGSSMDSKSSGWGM
As to B1, the binding signal was 0.389 R (bound/input frequency ratio).

Turning to B2, the binding signal is 1.12 R (bound/input frequency ratio).

Turning to B3, the binding signal is 0.86 R (bound/input frequency ratio).

With B4, the binding signal is 0.604 R (bound/input frequency ratio).

Turning to B5, the binding signal is 0.754 R (bound/input frequency ratio).

In the case of B6, the binding signal was 0.552 R (bound/input frequency ratio).

Turning to B7, the binding signal was 0.765 R (bound/input frequency ratio).

With B8, the binding signal was 0.231 R (bound/input frequency ratio).

Turning to B9, the binding signal was 0.706 R (bound/input frequency ratio).

With B10, the binding signal was 0.174 R (bound/input frequency ratio).

B11: the binding signal is 1.27 R (bound/input frequency ratio).

Consider B12, for which the binding signal is 0.565 R (bound/input frequency ratio).

Take B13: the binding signal was 1.69 R (bound/input frequency ratio).
